SMILES strings stand for the structures. Results filed as inconclusive are left out. Where a call stands in place of a potency, no number is given. Active and inactive are the calls of the source. The call rests on the fitted dose curve; in most records, active means well fitted inhibition curve with a large enough effect; inconclusive means small, poorly fitted or top-dose-only effect; inactive means flat fitted curve, though single readings scatter.

Sequence of Calcium and integrin-binding protein 1 (Homo sapiens) (Q99828 whole entry, looked up): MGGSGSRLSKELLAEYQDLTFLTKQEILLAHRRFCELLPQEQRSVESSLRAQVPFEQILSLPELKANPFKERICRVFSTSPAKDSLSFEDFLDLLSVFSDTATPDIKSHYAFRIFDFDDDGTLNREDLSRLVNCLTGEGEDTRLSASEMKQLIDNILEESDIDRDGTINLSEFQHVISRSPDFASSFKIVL

For the assay, the target named is Calcium and integrin-binding protein 1 (Homo sapiens) (UniProt Q99828). Kind of assay: Primary qHTS for Identification of Calcium Integrin Binding Protein 1 (CIB1) Competitor (AID 1508620). Further: top concentration of the series differs between compounds. The note with it: CIB1-GST / FITC-alphaIIb peptide fluorescence polarization; series mostly up to 114 µM. The gist of the method:
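Fluorescence polarization competition: GST-tagged CIB1 (1 uM final) preincubated with compound 15 min at room temperature, then FITC-labelled alphaIIb peptide (100 nM final) added. After 15 min at room temperature, polarization read at Ex 480/Em 540.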
Background: qHTS replaces the single test concentration by a dilution series.
`CC(Nc1nc(-c2ccccc2C(F)(F)F)nc2ccccc12)c1ccc(-c2cccc(C(F)(F)F)c2)cc1` (stereo not given): the Potency result was “inactive”.

On to `Cc1nc2ccc(Nc3nc(Nc4c(C)cc(C=CC#N)cc4C)nc4nc[nH]c34)cc2s1`, for which the Potency result is “inactive”.

On to `COc1ccnc(NC(=S)N2CCN(c3ncc(C(F)(F)F)cc3Cl)CC2)c1`, for which the Potency entry is “inactive”.

Regarding `COc1cccc(CNc2ccc(S(=O)(=O)Nc3ncccn3)cc2)c1O`, the Potency entry was “inactive”.

Consider `O=[S+]([O-])(c1c(F)cccc1F)N1CCN([S+](=O)([O-])c2csc3ccccc23)CC1`, for which the Potency entry was “inactive”.

On to `Cc1cnc(-c2ccccc2C(C)C)nc1NCc1ccc(C#N)cc1`, for which the Potency entry is “inactive”.

As for `Cc1ccc2nc3sc(C(=O)N4CCOCC4)cc3cc2c1`, the Potency entry is “inactive”.

Turning to `CC(=O)Nc1ccc(OCc2cccc(C3Nc4ccccc4C(=O)N3Cc3ccco3)c2)cc1` (stereo not given), the Potency entry was “inactive”.

For `COc1cccc(C2c3c(ncn(-c4ccc(Br)cc4)c3=N)Oc3ccc4ccccc4c32)c1` (stereo not given), the Potency entry was “inactive”.

With `C[C@H](N)C(=O)Nc1cccc(-c2nn3c(=O)cc(N4CCNCC4)nc3s2)c1`, the Potency entry is “inactive”.

For the compound `CC(=O)c1ccccc1-c1ncc(C)c(NCc2ccc(-c3cccnc3)cc2)n1`, the Potency result was “inactive”.

Consider `Nc1c(-c2ccccc2)cc[nH]c1=O`, for which the Potency entry is “inactive”.

Take `O=[S+]([O-])(Nc1ccccc1)c1ccc(NCc2cccc(C(F)(F)F)c2F)cc1`: the Potency result is “inactive”.

As to `Clc1cccc(-c2ccc3ncnc(NCc4ccc5c(c4)OCO5)c3c2)c1`, the Potency entry is “inactive”.

On to `Cc1cc(C)nc(NC(=S)N2CCN(S(=O)(=O)c3cccc(C(F)(F)F)c3)CC2)c1`, for which the Potency entry was “inactive”.

With `Cc1cc2c(s1)c1cnn(Cc3cc(F)cc(F)c3)c(=O)c1n2C`, the Potency result was “inactive”.

On to `N#Cc1nc(Nc2cccc(Br)c2)nc(NC2CCCC2)n1`, for which the Potency result is “inactive”.

Turning to `Cc1ccc(NC(=O)CN2C(=O)N/C(=C\c3cccn3-c3cccc(-c4nn[nH]n4)c3)C2=O)cc1`, the Potency result was “inactive”.

Take `Cc1cc(C)nc(NC(=S)N2CCN(c3ccc(F)c(Cl)c3)CC2)c1`: the Potency result was “inactive”.

Turning to `Cc1ccc(CN(C)c2ncnc3ccc(-c4ccc5c(c4)OCO5)cc23)o1`, the Potency result was “inactive”.

On to `c1csc(CNc2ncnc3ccc(-c4ccc5c(c4)OCO5)cc23)n1`, for which the Potency result was “inactive”.

`O=C1CCc2cc(S(=O)(=O)Nc3cccc(B(O)O)c3)ccc2N1`: the Potency result was “inactive”.

Regarding `Cc1ccnc(NC(=S)N2CCN(c3cccc(Cl)c3Cl)CC2)c1`, the Potency result is “inactive”.

Take `NC(=O)C1CCN(c2nc(-c3ccc(Cl)cc3)cs2)CC1`: the Potency entry is “inactive”.

Consider `O=C(Nc1ccc(F)c(C(F)(F)F)c1)Nc1nnc(-c2cccnc2)s1`, for which the Potency result was “inactive”.

As to `Fc1ccc(Nc2cc(-c3ccccc3)nc(-c3ccncc3)n2)cc1F`, the Potency entry is “inactive”.

As for `O=C1CCCC2=C1C(c1ccc(Cl)cc1)N=C(Nc1nc3ccccc3o1)N2` (stereo not given), the Potency entry was “inactive”.

Consider `COC(=O)c1c(NC(=O)COC(=O)c2ccc(Cl)cc2[N+](=O)[O-])sc2c1CCCCC2`, for which the Potency entry is “inactive”.

Take `NC(=O)C1CCN(c2nc(-c3cccc4ccccc34)cs2)CC1`: the Potency entry is “inactive”.

Regarding `Cc1ccccc1CSc1nc2ncc(Br)cc2[nH]1`, the Potency entry is “inactive”.

For the compound `COc1cccc(-c2nnc3n2N=C(c2ccc(OC)cc2OC)CS3)c1`, the Potency entry was “inactive”.

Take `O=[S+]([O-])(Nc1ccccc1)c1ccc(NCc2cccc(Cl)c2F)cc1`: the Potency result was “inactive”.

Turning to `COc1cccc(NC(=S)N2CCN(c3ccc(Cl)cc3Cl)CC2)n1`, the Potency entry is “inactive”.

`CC(C)(C)OC(=O)Cc1nnc(C(C(=O)OCc2ccccc2)c2ccccc2)s1` (stereo not given): the Potency entry was “inactive”.

Regarding `COc1ccc2nc(-c3cccc(F)c3)sc2c1`, the Potency result is “inactive”.

For the compound `COc1ccc(S(=O)(=O)Nc2ccc(C)c(C)c2)cc1`, the Potency result is “inactive”.

For the compound `Cc1ccnc(NC(=S)N2CCN(c3ccc(C(F)(F)F)cc3)CC2)c1`, the Potency result is “inactive”.

Take `O=C(CSc1nnc(-c2cccc(S(=O)(=O)N3CCCC3)c2)n1-c1ccccc1)Nc1ccccc1`: the Potency entry was “inactive”.

On to `N#Cc1nc(Nc2ccccc2)nc(NC2CCCCC2)n1`, for which the Potency result was “inactive”.

Take `COc1ccc(-n2cnc3c(c2=N)C(c2cccc(OC)c2)c2c(ccc4ccccc24)O3)cc1` (stereo not given): the Potency entry is “inactive”.
